# Experimental data reported in PubChem BioAssay (NCATS).
# Results filed as inconclusive are left out. Unmarked numbers belong to inactive results. Calls come from the whole dose curve; as a rule, active = well fitted activation curve with a large enough effect; inconclusive = small, poorly fitted or top-dose-only effect; inactive = flat fitted curve, though single readings scatter.
# Experiment: Primary redox qHTS assay for identification of artifact compounds. (AID 1845223);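 note: 0% = DMSO and 100% = reference compound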
# Settings: Amplex Red/HRP redox cycling with DTT, fluorescence; series mostly up to 53.8 µM; redox activity (% of DA3003): at the top concentration
# Procedure, shortened: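 Amplex Red (25 uM) and HRP (250 mU/mL) in HBSS, with compounds for 15 min, then 250 uM DTT for 30 min, room temperature, dark. Fluorescence 525/598 nm read; normalized to DMSO and 10 uM DA3003; Hill fit.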
row,SMILES,redox activity (% of DA3003)
1,C=C(C)C(C)C1OC23CC4(CO2)C(CCC2C5(C)CCC(OC6OCC(O)C(OC7OC(CO)C(O)C(OC8OCC(O)C(O)C8O)C7O)C6OC6OC(CO)C(O)C6O)C(C)(C)C5CCC24C)C3C(C)(O)C1OC(C)=O (stereo not given),8.02% [at 11.5 µM]
2,CNC(=O)c1ccc2cc([C@@]3(O)CCn4cncc43)ccc2c1,-4.72%
3,O=C1CC(c2ccc([N+](=O)[O-])cc2)=NN1c1ccccc1,-1.68%
4,COc1cc(CCc2ccccc2)c(C(=O)O)c2c1CC(C(C)(C)O)O2 (stereo not given),10.9%
5,CCNC(=O)[C@H]1O[C@H](n2cnc3c(NCC(c4ccccc4)c4ccccc4)nc(C(=O)NCCNC(=O)NC4CCN(c5ccccn5)CC4)nc32)[C@H](O)[C@@H]1O,1.7%
6,CC(O)(CC(=O)O)CC(=O)O[C@@H]1[C@@H](O)[C@H](OCCc2ccccc2)O[C@H](CO)[C@H]1O (stereo not given in full),-17.1% [at 25.6 µM]
7,C[C@@]12C[C@]3(O)O[C@H](O1)[C@]1(COC(=O)c4ccccc4)[C@H]3C[C@@]12O[C@@H]1O[C@H](COC(=O)c2ccccc2)[C@@H](O)[C@H](O)[C@H]1O,-1.4% [at 25.6 µM]
8,CC(c1c[nH]c2ccccc12)C(O)C(=O)O (stereo not given),1.64%
9,C=C1CC23CC1(O)CCC2C1=CC2OC(=O)C(C)(C2O)C1C3C(=O)O (stereo not given),-12.7%
10,C=C1C(=O)O[C@H]2[C@H]1[C@@H](OC(=O)C(C)CO)C[C@@]1(C)[C@H](O)CCC(=O)[C@H]21 (stereo not given in full),-13.5%
